# Source: PubChem BioAssay
# Results with a measured potency or affinity are listed apart. Unmarked numbers belong to inactive results.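 Rule for the calls, unless noted: active = a dose-response fit showing signal loss, with half-maximal concentration no higher than twice the top tested dose; inconclusive = flat fit between 30% and 70% signal loss, or poor fit; inactive = the rest.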
# Test: inducers of Cryptococcus neoformans cell lysis, dose response, AK release luminescence, cherry-picks (AID 687000;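 active = fitted dose curve reaches 40% lysis signal rise at or below the highest valid concentration tested for that sample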;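 note: luminescent detection of adenylate kinase leaking from lysed yeast; 0% = median neutral control signal and 100% = double that signal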)
# Details: C. neoformans lysis, adenylate kinase release luminescence, 4 h, 100% = twice the neutral-control signal; series mostly up to 15 µM; lysis activity: at the top concentration
row,Structure (SMILES),lysis activity [%]
1,CNC(=O)C[C@H]1CC[C@H]2[C@H](COc3ccc(NC(=O)c4cc(C)on4)cc3C(=O)N2C)O1,-15
2,C[C@@H]1CN([C@@H](C)CO)S(=O)(=O)c2ccc(C#C[C@@H](C)O)cc2O[C@@H]1CN(C)C(=O)C1CCCCC1,-5.15
3,C[C@H](CO)N1C[C@H](C)[C@H](CN(C)C(=O)Nc2cccc(F)c2)Oc2ncc(C#CCN(C)C)cc2C1=O,-8.59
4,COc1ccccc1NC(=O)N[C@@H]1CC[C@H](CCn2cc(-c3ccccc3OC)nn2)O[C@H]1CO,-9.24
5,CC(C)NC(=O)N(C)C[C@@H]1OCCCC[C@H](C)Oc2ccc(NC(=O)Cc3ccccc3)cc2C(=O)N([C@H](C)CO)C[C@H]1C,7.99
6,COc1cccc(C#Cc2cnc3c(c2)C(=O)N([C@H](C)CO)C[C@@H](C)[C@@H](CN(C)C(=O)C2CCOCC2)O3)c1,0.182

# Test: HepG2 cell cytotoxicity, dose response, cytotoxicity control, cherry-picks, set 2 (AID 687002)
# Details: HepG2 viability, ATP luminescence (CellTiter-Glo), 48 h; series mostly up to 26 µM; activity change, negative = cytotoxicity: at the top concentration
row,Structure (SMILES),"activity change, negative = cytotoxicity"
1,Cc1ccc(S(=O)(=O)N(C)C[C@@H]2Oc3ccc(NS(=O)(=O)c4ccc(Cl)cc4)cc3CC(=O)N([C@@H](C)CO)C[C@@H]2C)cc1,-6.28%
2,C[C@H](O)C#Cc1cnc2c(c1)C(=O)N([C@@H](C)CO)C[C@@H](C)[C@@H](CN(C)C(=O)Cc1ccncc1)O2,2.48%
3,COc1ccc(-n2ncc3c(SCC(=O)N4CCN(c5ccccc5OC)CC4)ncnc32)cc1,2.19%
4,CC(=O)N1[C@@H]2CN(S(=O)(=O)c3ccccc3F)c3ccccc3[C@@H]2[C@@H]1CO,1.83%
5,COCC(=O)NC[C@H]1N[C@H](CO)[C@@H]1c1ccc(C2=CCCC2)cc1,2.01%
6,CCC(C)(NC=O)C(=O)Nc1c(C)cccc1C (stereo not drawn),4.78%
7,CO[C@@H]1CN(C)C(=O)c2ccc(NC(=O)NC(C)C)cc2OC[C@H](C)NC[C@@H]1C,-1.9%
8,CNC(=O)C[C@@H]1CC[C@@H]2[C@H](COC[C@@H](O)CN2C(=O)Nc2ccc3c(c2)OCO3)O1,-1.18%
9,CNC[C@@H]1OCCCC[C@H](C)Oc2ccc(NC(=O)c3ccccc3)cc2C(=O)N([C@@H](C)CO)C[C@@H]1C,3.61%
10,COc1cccc(-c2cn(CC[C@@H]3CC[C@H](NC(C)=O)[C@@H](CO)O3)nn2)c1,-7.16%
11,O=C(C[C@@H]1CC[C@@H]2[C@H](COC[C@H](O)CN2Cc2cccc(C(F)(F)F)c2)O1)NCc1ccc(Cl)cc1,-2.71%
12,CO[C@H]1CN(C)C(=O)c2ccc(NC(=O)C3CC3)cc2OC[C@@H](C)N(Cc2ccc(F)cc2)C[C@@H]1C,0.408%
13,C[C@@H]1CN([C@H](C)CO)C(=O)c2cc(NC(=O)CCC(F)(F)F)ccc2O[C@@H](C)CCCCO[C@@H]1CN(C)C(=O)c1ccncc1,6.26% [at 23.5 µM]
14,C[C@@H]1CN([C@@H](C)CO)C(=O)c2cc(-c3ccc(C#N)cc3)cnc2O[C@@H]1CN(C)C(=O)Nc1ccc(F)cc1,1.36%
15,CO[C@H]1CN(C)C(=O)c2cc(NC(=O)C3CCOCC3)ccc2OC[C@@H](C)NC[C@H]1C,10.5% [at 23.5 µM]
16,CN1C(=O)c2cccc3c(S(=O)(=O)N(C)C)ccc1c23,-8.19%
17,N#Cc1ccc(C23CC4(C2)[C@H](CN(Cc2ccc(-c5ccccc5)cc2)[C@@H]4c2ccccc2)C3c2ccc(C(F)(F)F)cc2)cc1 (stereo partly drawn),0.033%
18,CN1C(=O)c2cc(NS(=O)(=O)c3cccc(F)c3)ccc2OC[C@@H]2O[C@@H](CC(=O)O)CC[C@H]21,-6.43%
19,COCC#Cc1cnc2c(c1)C(=O)N([C@@H](C)CO)C[C@@H](C)[C@@H](CN(C)C(=O)C1CC1)O2,-7.38%
20,CC(=O)N1[C@@H](CO)[C@H](c2ccc(-c3ccccc3)cc2)[C@@H]1CNC(=O)C1CC1,-4.26%
21,O=C(NCC[C@H]1CC[C@H](NS(=O)(=O)c2ccc(F)cc2)[C@@H](CO)O1)c1ccc2c(c1)OCO2,-3.12%
22,COCCNC(=O)C[C@@H]1C[C@H]2c3cc(NC(=O)C4CCC4)ccc3O[C@H]2[C@@H](CO)O1,-14.4%
23,COc1ccc(-n2cc(CNCCc3nc(C)cc(C)n3)c(-c3ccccc3Cl)n2)cc1,-12.9%
24,C[C@H]1CCCCO[C@H](CN(C)Cc2ccncc2)[C@@H](C)CN([C@@H](C)CO)C(=O)c2cc(NC(=O)CCCN(C)C)ccc2O1,-0.411%
25,COCC(=O)N1C[C@H](C)[C@H](OC)CN(C)C(=O)c2ccc(NC(=O)NC(C)C)cc2OC[C@@H]1C,0.461%
26,COc1ccc(N2CCN(C(=O)CSc3ncnc4c3cnn4-c3ccc(OC)cc3)CC2)cc1,18.6%
27,CC(=O)NC[C@H]1[C@@H](c2ccc(C3=CCCC3)cc2)[C@@H](CO)N1C(=O)NC(C)C,1.14%
